# Data reported in the supplement of paper PMC3334620.
# Whole data set: some 33,000 sequences, median “E-score (-0.5 to 0.5)” near -0.021, cut for the highest 2% near 0.32. Only a selection was taken, and the highest values are over-represented in it overall.
# Target: T1, Zap1 (UniProt P47043)
# T1 sequence: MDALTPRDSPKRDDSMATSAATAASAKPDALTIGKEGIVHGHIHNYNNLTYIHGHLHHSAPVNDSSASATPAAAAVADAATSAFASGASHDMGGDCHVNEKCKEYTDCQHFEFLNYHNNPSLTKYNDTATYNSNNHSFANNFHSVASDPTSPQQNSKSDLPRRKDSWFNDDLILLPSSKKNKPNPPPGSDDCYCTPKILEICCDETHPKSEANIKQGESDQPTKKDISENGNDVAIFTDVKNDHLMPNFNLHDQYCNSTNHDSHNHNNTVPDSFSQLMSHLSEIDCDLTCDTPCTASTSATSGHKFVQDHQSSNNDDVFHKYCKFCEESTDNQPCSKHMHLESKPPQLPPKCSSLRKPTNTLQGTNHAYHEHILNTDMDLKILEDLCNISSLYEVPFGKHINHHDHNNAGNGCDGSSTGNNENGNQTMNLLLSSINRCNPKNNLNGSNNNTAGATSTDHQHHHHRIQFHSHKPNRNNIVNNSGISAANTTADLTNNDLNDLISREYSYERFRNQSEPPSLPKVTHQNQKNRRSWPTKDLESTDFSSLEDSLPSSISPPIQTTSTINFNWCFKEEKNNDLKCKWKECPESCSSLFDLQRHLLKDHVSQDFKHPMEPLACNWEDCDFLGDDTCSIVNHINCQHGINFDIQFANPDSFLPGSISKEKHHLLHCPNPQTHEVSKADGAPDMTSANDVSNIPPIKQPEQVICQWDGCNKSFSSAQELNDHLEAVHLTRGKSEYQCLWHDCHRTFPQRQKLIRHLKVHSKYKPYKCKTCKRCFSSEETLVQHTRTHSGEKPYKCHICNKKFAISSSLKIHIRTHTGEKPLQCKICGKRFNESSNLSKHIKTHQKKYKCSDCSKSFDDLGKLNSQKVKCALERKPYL
# Assay: PBM E-score (8-mer binding enrichment) (E-score (-0.5 to 0.5)); higher = stronger / more preferred TF binding
# Conditions: protein concentration: 200 nM; construct: GST-full length
# Experimental: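 Universal 'all 10-mer' protein binding microarrays (Agilent AMADID 015681) probed with GST-tagged S. cerevisiae TFs (full-length or DBD) made by in vitro transcription/translation (PURExpress), about 100-200 nM. Bound TF was detected with fluorescent anti-GST. Each ungapped 8-mer (which stands for itself and its reverse complement) is scored by the PBM enrichment score (E-score), a modified Wilcoxon-Mann-Whitney statistic from -0.5 to +0.5, computed with the Universal PBM Analysis Suite. Scale: above 0.35 generally sequence-specific binding.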
row,Sequence,PBM E-score
1,ACGTAAGG,-0.112
2,ACCTCAAA,0.326
3,AGATGGAT,-0.254
4,CCCCCTAC,-0.32
5,CAGAAGCC,-0.173
6,ACATTCGT,-0.0131
7,ACAGCGAC,-0.152
8,AAAACCAA,0.209
9,CCTAGGCC,-0.0276
10,AATAAGAA,0.208
11,GTGTAACA,0.0444
12,AAAGGTGG,0.158
13,CCCCTTTA,-0.00689
14,AACCTTAC,0.318
15,AGTCACGA,0.0207
16,ATGACTCG,-0.115
17,TCGCGAGA,0.117
18,TAAGGGCA,-0.0345
19,GAAACCCA,0.246
20,GGCCCTAC,0.0088
21,GTAACCAC,0.431
22,CGGCTAGA,-0.178

row,Sequence,PBM E-score
1,TCCCTTCA,-0.0499
2,GAGGGTGA,0.126
3,AGGGTCGG,0.126
4,GCAATAGC,-0.122
5,ACCCCACC,0.419
6,ACAAAAAA,0.317
7,AGGGAGAG,-0.0798
8,AGATGCGG,0.0772
9,AACAACAC,0.151
10,ACCCAAAA,0.345
11,AACACCTA,0.0163
12,GTTAACCA,0.338
13,AAAGGTAT,0.293
14,AGTACTCA,-0.0985
15,ACGGGTAC,0.231
16,AAATGGGT,0.265
17,CTCGCGAC,0.0966
18,GGCCAGCC,-0.142
19,ACATACCA,-0.0785
20,GAACCCCA,0.291
21,ATTAACCA,0.246
22,AACCCTCT,0.27

row,Sequence,PBM E-score
1,CCTGTGAG,0.133
2,ACGGTCAG,0.0381
3,ATACACGC,-0.091
4,CCCAAGGA,0.00233
5,AACCCCAC,0.344
6,GAGTTCGA,0.0349
7,GTAGGTAA,0.199
8,GGATAACC,0.436
9,CAGGTTCC,0.0995
10,ATTATACG,0.0915
11,ATGTAACA,0.153
12,GGTCATGA,0.346
13,CCTATAGG,0.346
14,GGGGGTAC,0.186
15,ACGCAAAA,-0.024
16,AGGTCACT,0.25
17,GTGGGTCA,0.211
18,AGCAGGGG,-0.0612
19,ATAAACCA,0.121
20,CCACAAGG,0.33
21,ACCTTGAG,0.354
22,CTCCGAAC,-0.196

row,Sequence,PBM E-score
1,CTCGTCAC,0.099
2,CGTTATAC,-0.00572
3,ACCTGAGT,0.0343
4,ATCGAATG,-0.106
5,ATGGGTCC,0.263
6,AGGGTGAT,0.427
7,CGGTTGAA,0.221
8,ACTGTTCT,-0.0178
9,AACCCTGC,0.385
10,CAAGACTC,-0.0977
11,AACGCTTC,-0.128
12,AGGGTTTA,0.315
13,CATCTCTC,-0.0882
14,AGGGGTAA,0.272
15,CCTCTCAC,-0.0256
16,AAAGGTCA,0.449
17,AAGCTTTC,0.0356
18,CTAGGGAA,-0.037
19,ACATTCAG,-0.0921
20,AAGTAACG,0.052
